Compound activity from PubChem.
Shown are actives, neighbours in structure and some others; about 4.1% of the full set was active somewhere.
TIM10 inh – TIM10 yeast growth inhibition. inhibition, % at 10 µM. S. cerevisiae TIM10 strain growth, BacTiter-Glo luminescence, 24 h. actives 1.4% (n = 330,000);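 active means inhibition of 40% or more at the single tested concentration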;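 further: wild-type TIM10 isogenic control strain grown at permissive 25 °C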
tim23-1 inh – inhibits growth of tim23-1 mutant yeast | S. cerevisiae tim23-1 growth, BacTiter-Glo luminescence, 24 h | actives 1.3% (n = 330,000) | inhibition, % at 20 µM;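 active means growth inhibition of the mutant yeast at or above 50%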;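 further: temperature-sensitive mutant grown at 25 °C; plate controls were DMSO-treated mutant yeast for no effect and medium wells lacking yeast for full effect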
tim10-1 inh – growth inhibitors of tim10-1 mutant yeast | S. cerevisiae tim10-1 ts strain growth, BacTiter-Glo, 24 h | inhibition, % at 20 µM | actives 2.2% (n = 330,000) | AID 463190;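 active means inhibition of at least 40%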;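 further: mutant grown at 25 °C; 0% = DMSO wells with yeast and 100% = wells holding no yeast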
NLRP3 yeast inh – blocks the NALP3 inflammasome reconstituted in yeast; AID 2825; Yeast reconstituted NLRP3/ASC/caspase-1, beta-gal luminescence, 24 h; inhibition, % at 10 µM; actives 0.39% (n = 330,000);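 active means inhibition of 50% or more; inactive means inhibition below 50%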;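 further: plate controls were induced DMSO wells for no effect and uninduced yeast grown without galactose for full effect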
PfHsp90 set2 – growth inhibition of yeast expressing Plasmodium Hsp90 | S. cerevisiae expressing PfHsp90, BacTiter-Glo ATP, 48 h; yeast lacking PDR1 and PDR3 efflux regulators | inhibition, % at 9.4 µM | actives 0.32% (n = 310,000) | AID 504621;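 active means every replicate shows inhibition above about 80%, whatever the replicate mean, limit read from the data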;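 further: 0% = DMSO neutral controls and 100% = 20 µM radicicol positive controls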
NALP1 yeast inh – blocks the NALP1 inflammasome reconstituted in yeast. S. cerevisiae NALP1/ASC/caspase-1 growth, X-gal OD620, 72 h. inhibition, % at 10 µM. actives 0.61% (n = 280,000). AID 2071; in the data active means inhibition mostly above about 24%, no sharp cut-off; inactive means mostly below about 32%
tim23-1 conf – tim23-1 yeast growth inhibition, confirmed | shares compounds with tim23-1 inh | S. cerevisiae tim23-1 growth, BacTiter-Glo luminescence, 24 h | inhibition, % at 20 µM | actives 83% (n = 4,400) | AID 463218;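 active means inhibition above about 39% in either of two replicate wells at 20 µM, limit read from the data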;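 further: temperature-sensitive tim23-1 mutant grown at 25 °C; 0% = DMSO wells with yeast and 100% = medium wells without yeast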
The depositor's hits bear a star; nt = not tested or not shown.

SMILES | TIM10 inh | tim23-1 inh | tim10-1 inh | NLRP3 yeast inh | PfHsp90 set2 | NALP1 yeast inh | tim23-1 conf
CC(C)CN(C(=O)c1ccc2c(c1)OCCO2)c1c(N)n(Cc2ccccc2)c(=O)[nH]c1=O | 17.1 | 51.8* | 27.6 | 7.4 | nt | nt | 55.2*
CCOc1ccc(Nc2ccc([N+](=O)[O-])c3nonc23)cc1 | 35.3 | 66.7* | 38.8 | 16.8 | -0.9 | 0.9 | 61.2*
CC1=C(C(=O)OC(C)C)C(c2cncc(-c3ccc(F)cc3)c2)C(C#N)=C(N)O1 (stereo not given) | 35.4 | 50.4* | 33.8 | 13.9 | 0.8 | 30.8 | 37.5
Cc1cccc(OCc2n[nH]c(=S)n2C2CCCCC2)c1 | 4.8 | 18.0 | -30.9 | 42.1 | -40.2 | 1.9 | nt
Brc1cccc(-c2n[nH]c(-c3ccccc3)n2)c1 | 23.3 | 69.5* | 23.9 | 22.8 | -38.3 | 28.6* | 48.1*
C/C(=N\NC(=O)c1cccc(O)c1)c1ccc(NC(=O)Cc2ccccc2)cc1 | -11.5 | -9.7 | -1.8 | -8.0 | -0.7 | 0.5 | nt
CCCC(=O)Nc1ccc(C(N)=O)cc1 | -8.6 | 7.4 | 19.7 | -4.5 | -39.8 | 11.2 | nt
COC(=O)c1cc2ccccc2c(-c2c(O)ccc3ccccc23)c1O | 34.5 | 69.5* | -4.1 | 9.3 | -58.9 | -31.2 | -29.6
CCCCn1c(N)c(N(CCC(C)C)C(=O)c2ccc3c(c2)OCCO3)c(=O)[nH]c1=O | 21.5 | 58.7* | 30.2 | 17.7 | nt | nt | 55.6*
COc1ccc(OC)c(-c2cc(C3CCN(c4cc(Cl)nc(N)n4)CC3)[nH]n2)c1 | 30.5 | 26.0 | 24.7 | 7.3 | -28.5 | 0.8 | nt
CC(Nc1cc(=O)n(C)c(=O)n1C)c1ccccc1 (stereo not given) | 9.3 | 51.6* | 2.8 | -6.5 | -8.1 | 13.3 | 1.9
Cc1nc(-c2ccc(NC(=O)C3CC3)cc2)cs1 | 18.3 | 54.1* | -7.4 | 21.5 | 23.1 | 16.8 | 40.0*
Oc1c(Cl)cc(Cl)cc1C=Nc1ccccc1N1CCCC1 | 13.6 | 56.5* | 18.2 | -13.0 | nt | 38.5 | 53.9*
O=C(O)CN1C(=O)/C(=C\c2cc(Br)ccc2OCc2ccc([N+](=O)[O-])cc2)SC1=S | 30.3 | 53.3* | -4.6 | 16.4 | -53.9 | 2.8 | 71.5*
Cc1ccc(NC(=O)/C(C#N)=C(\N)C(Cl)(Cl)Cl)nc1 | 39.7 | 70.6* | 16.7 | 4.6 | -1.1 | -1.6 | 71.4*
COc1ccc(C2CC(=O)Oc3cc(C)c(Cl)cc32)cc1 (stereo not given) | 9.2 | 52.7* | 26.2 | nt | 6.3 | nt | 40.0*
COCCNC(=O)CN(C(=O)CCC(=O)Nc1ccccn1)c1cc(C)ccc1C | -14.9 | 5.9 | -29.7 | 21.1 | 3.0 | 4.8 | nt
O=C(N/N=C/c1ccc2c(c1)OCO2)c1ccc2c(c1)OCO2 | -0.9 | 1.1 | -9.2 | 11.9 | -2.9 | 1.8 | nt
N/C(=N\OC(=O)c1ccccc1Cl)c1ccccn1 | 21.0 | 9.0 | 23.2 | 29.4 | 18.0 | 7.3 | nt
CC1CCCN(S(=O)(=O)c2ccc3c(c2)c(=O)nc2ccccn23)C1 (stereo not given) | 7.3 | 3.2 | -6.6 | 21.2 | -6.5 | 5.0 | nt
O=S(=O)(c1ccc(Cl)cc1)n1ccc(-c2cccc(OCc3c(F)cccc3Cl)c2)n1 | 1.6 | 4.1 | 13.9 | 2.5 | -5.4 | -5.5 | nt
Cc1ccc(CSc2nnc(-c3cccc(S(=O)(=O)N4CCOCC4)c3)n2C2CCCC2)cc1 | 17.4 | 51.7* | 14.7 | 1.7 | -1.2 | 32.9 | 42.6*
Cn1c(=O)c2c(SCc3cccnc3)nc(C3CC3)nc2n(C)c1=O | 12.7 | 50.4* | 20.7 | 11.5 | -0.2 | -13.8 | 42.5*
O=C(N/N=C/c1cccc(OCc2ccccc2)c1)c1cccs1 | -7.0 | 54.6* | -7.2 | 5.3 | 11.6 | 11.1 | 42.4*
Cn1cc(C(=O)c2ccc(Cl)cc2)cc1-c1nc2ccccc2n1C | 3.1 | 64.0* | 23.0 | 19.2 | nt | -0.4 | 48.1*
SMILES | TIM10 inh | tim23-1 inh | tim10-1 inh | NLRP3 yeast inh | PfHsp90 set2 | NALP1 yeast inh | tim23-1 conf
Cc1ccc(S(=O)(=O)/N=C2\C=C(NS(=O)(=O)c3ccccc3)C(=O)c3ccccc32)cc1 | nt | nt | nt | nt | -3.1 | nt | nt
COc1cccc(Nc2nc(-c3ccc(O)cc3)cs2)c1 | 16.0 | 54.5* | 19.6 | 13.2 | nt | 5.3 | 53.4*
CCc1ccc(NC(=O)Nc2ccsc2C(=O)OC)cc1 | 11.8 | 56.0* | 30.6 | 26.5 | 14.2 | 17.6 | 57.1*
CC(C)(C)c1ccc(C(=O)N2CCCC2c2cccs2)cc1 (stereo not given) | 31.2 | 17.4 | 19.0 | 22.3 | 5.3 | 12.4 | nt
C(=N\N1CCN(C2c3ccccc3-c3ccccc32)CC1)/c1ccccn1 | 36.0 | 54.3* | 23.8 | 17.7 | -1.1 | -22.6 | 32.1
CN1CCc2nc3sc(C(=O)C45CC6CC(CC(C6)C4)C5)c(N)c3cc2C1 | 11.4 | 90.1* | 3.9 | 16.3 | 129.5* | 5.5 | 84.8*
COc1ccc(S(=O)(=O)N2CCN(Cc3cccc(Cl)c3)CC2)cc1 | 26.0 | 51.4* | 26.5 | 24.3 | 16.0 | 5.8 | 52.6*
O=C1C=C(c2ccc3cc[nH]c3c2)C[C@@H](c2ccc3c(c2)OCO3)C1 | 22.6 | 54.7* | 20.5 | 22.6 | -31.4 | nt | 47.1*
Cc1cc(Nc2ccccc2)n(-c2cccc(Cl)c2)n1 | 20.5 | 32.9 | 38.4 | -17.0 | -16.5 | -4.1 | nt
O=C(O)c1cc(NC(=O)c2ccco2)cc(NC(=O)c2ccco2)c1 | -13.2 | 8.1 | 14.2 | 15.0 | 9.9 | 2.1 | nt
Cc1cc(C)c(NC(=O)CN2C(=O)CC(C)S(=O)(=O)c3ccccc32)c(C)c1 (stereo not given) | 1.4 | 2.9 | 2.5 | 6.8 | 0.9 | 5.6 | nt
Oc1c(C(c2ccccn2)N2CCCCC2)cc(Cl)c2cccnc12 (stereo not given) | -16.7 | 52.9* | 19.9 | 18.7 | 4.7 | 9.7 | 64.0*
CCC(=O)Nc1nc2ccc3sc(C)nc3c2s1 | 25.5 | 32.5 | 28.4 | 6.5 | 6.1 | -20.4 | nt
CSc1nnc(C)c(/C=C/NOCc2ccc(Cl)cc2)n1 | 19.4 | 53.7* | 34.5 | 12.5 | 3.5 | -7.9 | 72.2*
OCCNc1nc(-c2ccccc2)nc2c1oc1ccccc12 | -16.9 | 7.0 | 15.0 | 29.6 | -23.4 | nt | nt
O=C(N/N=C/CCc1ccccc1)c1ccccc1 | 5.8 | 54.6* | -2.7 | 3.5 | -3.5 | 8.2 | 5.7
Cc1nc(C(=O)N2CCc3c([nH]c4ccccc34)C2c2cc(F)ccc2F)cs1 (stereo not given) | -1.5 | 8.6 | 2.1 | 14.8 | -0.9 | 8.5 | nt
O=C1/C(=C\c2ccc(O)cc2)SC(=S)N1Cc1ccccc1 | 19.3 | 54.8* | -13.0 | 24.0 | 48.6 | 3.2 | 14.4
O=C(NC(=S)NCc1ccccc1)C1CCCCC1 | 13.1 | 54.8* | 20.2 | 41.6 | 62.4 | 14.5 | 26.2
O=C(Cc1ccc([N+](=O)[O-])cc1)Nc1cccc(C(=O)N2CCCCC2)c1 | 1.9 | 6.0 | 5.2 | 16.5 | 2.3 | nt | nt
Clc1cccc(-c2cc3nc4c(c(NCc5ccco5)n3n2)CCCC4)c1 | 32.7 | 52.3* | 19.0 | 41.4 | 18.7 | 6.3 | 59.0*
